From PubChem BioAssay (Tox21)
Results filed as inconclusive are left out. Calls of active or inactive are those of the source. Unless noted, the call rests on the fitted dose curve; in most records, active means well fitted curve in the direction sought with a large enough effect in the repeat runs; inconclusive means weak or mixed curves; inactive means no such curve, though single readings can be large; an effect the other way counts as inactive or inconclusive.

Assays:
[1] = qHTS assay for small molecule agonists of the p53 signaling pathway (AID 651631; calls by dose curve; further: nearly all actives have a fitted effect of over 15% in size)
How it was run: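 Fluorescence intensity from cleaved LiveBLAzer B/G substrate (2 h, room temperature) served as the signal. Beforehand, HCT-116 reporter cells bearing p53 response elements were treated 16 h at 37 °C with DMSO-dissolved compounds.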

[2] = qHTS assay for small molecules that induce genotoxicity in human embryonic kidney cells expressing luciferase-tagged ATAD5 (AID 651632); further: nearly all actives have a fitted effect of over 15% in size
How it was run: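 Increased luciferase signal from ATAD5-tagged reporter cells indicates DNA-damage-driven ATAD5 induction. HEK293T cells are treated for 16 hr at 37C before detection with Amplite.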

[3] = qHTS assay for small molecule agonists of the p53 signaling pathway - cell viability (AID 651633; calls by dose curve; further: nearly all actives have a fitted effect of over 30% in size; further: potency means the concentration at half of the fitted maximal effect)
How it was run: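 p53RE-bla cells, seeded at 4,000 per well and rested 5 h at 37 C/5% CO2, received compounds in DMSO for 16 h at 37 C. CellTiter-Glo was then added, and luminescence was read after 30 min at room temperature to gauge cytotoxicity.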

[4] = qHTS assay for small molecules that induce genotoxicity in human embryonic kidney cells expressing luciferase-tagged ATAD5 - cell viability (AID 651634; calls by dose curve; further: nearly all actives have a fitted effect of over 25% in size)
How it was run: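 Cytotoxicity counterscreen in HEK293T cells bearing an ATAD5-luciferase reporter: live-cell protease activity measured by CellTiter-Fluor fluorescence after 15.5 hr compound exposure.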

[5] = qHTS assay to test for compound auto fluorescence at 535 nm (green) in HepG2 cells (AID 720675)
[6] = qHTS assay to test for compound auto fluorescence at 460 nm (blue) in HEK293 cells (AID 720678)
How it was run: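 HEK293, 2,000 cells/well, 10% dialyzed FBS; attach 4-5 hr 37C; pin compound or DMSO; o/n 37C/5% CO2; fluorescence 405/460 nm; triamterene-equivalent units.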

[7] = qHTS assay to test for compound auto fluorescence at 590 nm (red) in HEK293 cells (AID 720679)
How it was run: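 Intensity at 540nm excitation and 590nm emission is reported as Rose Bengal sodium-equivalent autofluorescence. Measurements followed overnight exposure (37C, 5% CO2) of HEK293 cells, 2,000 per well, to 23 nL compound.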

[8] = qHTS assay to test for compound auto fluorescence at 535 nm (green) in HEK293 cells (AID 720680)
[9] = qHTS assay to test for compound auto fluorescence at 460 nm (blue) in HEK293 cell free culture (AID 720681)
How it was run: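 Test compounds were pinned into cell-free culture medium (DMEM with 10% FBS) and fluorescence was read directly at Ex/Em 405/460 nm. Signals were expressed as fluorescence equivalents of triamterene, with DMSO vehicle as control.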

[10] = qHTS assay to test for compound auto fluorescence at 535 nm (green) in HEK293 cell free culture (AID 720682)
How it was run: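 Intrinsic compound fluorescence is measured in culture medium containing 10% FBS, with excitation at 485 nm and detection at 535 nm, referenced to fluorescein.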

[11] = qHTS assay to test for compound auto fluorescence at 590 nm (red) in HEK293 cell free culture (AID 720683)
How it was run: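 Tox21 10K library compounds were pinned into cell-free DMEM with 10% FBS and fluorescence was read at excitation 540 nm. Activity is expressed as Rose Bengal sodium equivalency.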

[12] = qHTS assay to test for compound auto fluorescence at 590 nm (red) in HepG2 cell free culture (AID 720684)
How it was run: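 Measured in medium alone (MEM containing 10% FBS) following pintool addition of compound; emission at 590 nm with 540 nm excitation, referenced to Rose Bengal sodium.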

[13] = qHTS assay to test for compound auto fluorescence at 460 nm (blue) in HepG2 cell free culture (AID 720685)
How it was run: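 Compound (23 nL) or DMSO pinned into cell-free MEM with 10% FBS; blue fluorescence read at 405/460 nm excitation/emission, expressed as auto-fluorescence equivalency to triamterene.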

[14] = qHTS assay to test for compound auto fluorescence at 535 nm (green) in HepG2 cell free culture (AID 720686)
[15] = qHTS assay to test for compound auto fluorescence at 460 nm (blue) in HepG2 cells (AID 720687)
How it was run: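 Cells (2,000/well in MEM with 10% FBS) attached overnight at 37 C, then were exposed to compound or DMSO for 1 hr at 37 C, 5% CO2. Fluorescence read at Ex/Em 405/460 nm, expressed as triamterene-equivalent signal.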

[16] = qHTS assay for small molecule disruptors of the mitochondrial membrane potential - cell viability (AID 720634; calls by dose curve;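 further: human HepG2 liver cancer cells; nearly all actives have a fitted effect of over 20% in size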)
How it was run: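 After overnight attachment at 37 C, HepG2 cells received compound or DMSO vehicle for 1 hr. Viability is then taken from ATP-driven luminescence following a 30 min room-temperature CellTiter-Glo step.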

[17] = qHTS assay to test for compound auto fluorescence at 590 nm (red) in HepG2 cells (AID 720674)
How it was run: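 Intrinsic compound fluorescence in the red window (Ex/Em 540/590 nm) is measured in attached HepG2 cells exposed for 1 hr, DMSO vehicle as baseline, benchmarked to Rose Bengal sodium.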

[18] = target: Glucocorticoid receptor (Homo sapiens) (UniProt P04150); experiment: qHTS assay to identify small molecule agonists of the glucocorticoid receptor (GR) signaling pathway (AID 720691; active means well fitted activation curve with a large enough effect in the signal ratio in the repeat runs, not every such curve was filed as active; the % refers to the signal ratio); conditions: GR-bla HeLa, beta-lactamase reporter ratio, 18 h; activation: at 62.4 µM (top of the series) unless noted
Sequence of Glucocorticoid receptor (Homo sapiens) (P04150 whole entry, looked up): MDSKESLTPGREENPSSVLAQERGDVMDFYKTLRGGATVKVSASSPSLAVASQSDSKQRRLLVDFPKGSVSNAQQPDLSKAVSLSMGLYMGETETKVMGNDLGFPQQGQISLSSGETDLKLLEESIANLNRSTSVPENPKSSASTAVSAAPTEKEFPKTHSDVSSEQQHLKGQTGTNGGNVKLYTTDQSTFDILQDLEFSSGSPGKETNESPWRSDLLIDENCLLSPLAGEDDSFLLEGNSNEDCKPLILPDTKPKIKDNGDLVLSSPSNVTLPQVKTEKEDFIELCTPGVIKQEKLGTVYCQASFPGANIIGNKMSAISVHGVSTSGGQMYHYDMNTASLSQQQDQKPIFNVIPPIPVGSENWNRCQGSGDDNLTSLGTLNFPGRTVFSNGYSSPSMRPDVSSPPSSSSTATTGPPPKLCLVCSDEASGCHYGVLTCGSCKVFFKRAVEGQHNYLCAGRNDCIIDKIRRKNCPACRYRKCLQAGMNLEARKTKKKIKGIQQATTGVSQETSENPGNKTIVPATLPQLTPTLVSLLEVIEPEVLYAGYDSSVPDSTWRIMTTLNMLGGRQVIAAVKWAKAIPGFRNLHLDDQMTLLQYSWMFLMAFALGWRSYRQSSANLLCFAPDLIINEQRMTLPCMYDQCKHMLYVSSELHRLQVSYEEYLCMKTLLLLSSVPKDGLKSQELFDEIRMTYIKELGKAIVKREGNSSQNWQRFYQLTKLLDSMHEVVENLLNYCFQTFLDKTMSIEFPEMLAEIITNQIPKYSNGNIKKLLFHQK
How it was run: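 Agonist mode in a HeLa line carrying a GRE-controlled beta-lactamase reporter. Compounds act for 18 h at 37 C before a 2 h room-temperature FRET substrate step and fluorescence reading.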

[19] = target: Glucocorticoid receptor (Homo sapiens) (UniProt P04150); experiment: qHTS assay to identify small molecule antagonists of the glucocorticoid receptor (GR) signaling pathway (AID 720692; active means well fitted inhibition curve with a large enough effect in the signal ratio in the repeat runs, not every such curve was filed as active; the % refers to the signal ratio)
How it was run: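 Cells plated, rested 4 h at 37 C/5% CO2; compounds in DMSO pin-transferred; dexamethasone added to 5 nM final; 18 h at 37 C; B/G FRET substrate added, 2 h room temperature; fluorescence measured.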

[20] = qHTS assay for small molecule disruptors of the mitochondrial membrane potential (AID 720635); further: potency means the concentration at half of the fitted maximal effect
How it was run: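 HepG2 cells (2,000/well) attached overnight at 37C, then took compound for 1 hr at 37C, 5% CO2. Mito-MPS dye was added for 30 min; fluorescence was read at 490/535 nm (monomers) and 540/590 nm (aggregates).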
On the % scale 0 is the no-effect control and ±100 the full control effect.

CN(C)c1ccc(C(c2ccccc2)c2ccc(N(C)C)cc2)cc1
inactive: Potency [1] | Potency [2] | Potency [3] | Potency [4] | Potency [5] | outcome [6] | Potency [7] | outcome [8] | outcome [9] | outcome [10] | Potency [11] | Potency [12] | outcome [13] | Potency [14] | outcome [15]

O=C(c1ccc(F)cc1)C1CCN(CCn2c(=S)[nH]c3ccccc3c2=O)CC1
inactive: Potency [1] | Potency [2] | Potency [3] | Potency [16] | Potency [17] | Potency [5] | outcome [6] | Potency [7] | outcome [8] | outcome [9] | outcome [10] | Potency [11] | Potency [12] | outcome [13] | Potency [14] | outcome [15] | Potency [18] | Potency [19]

CNCCCN1c2ccccc2CCc2ccccc21
inactive: Potency [1] | Potency [2] | Potency [3] | Potency [16] | fluorescence, relative to Rose Bengal [17] -0.337% [at 18.6 µM] | fluorescence, % of fluorescein control [5] 0.0155% [at 18.6 µM] | fluorescence, % of triamterene [6] 0.119% [at 18.6 µM] | fluorescence, % of fluorescein [8] -0.0036% [at 18.6 µM] | fluorescence, % of fluorescent control [9] 0.0048% [at 18.6 µM] | activity change [10] 0.0761% [at 18.6 µM] | fluorescence, % of fluorescent control [11] 0.0052% [at 18.6 µM] | fluorescence, % of Rose Bengal [12] 0.569% [at 18.6 µM] | fluorescence, % of fluorescent control [13] 0.0158% [at 18.6 µM] | fluorescence, % of fluorescent control [15] 0.0417% [at 18.6 µM]

CCCCc1nc2cccnc2n1Cc1ccc(-c2ccccc2-c2nnn[nH]2)cc1
inactive: Potency [1] | Potency [2] | Potency [3] | Potency [17] | Potency [5] | outcome [6] | Potency [7] | outcome [8] | outcome [9] | outcome [10] | Potency [12] | outcome [13] | Potency [14] | outcome [15]

CC1(c2ccccc2)OC(C(=O)O)=CC1=O (stereo not given)
inactive: Potency [1] | Potency [2] | Potency [3] | Potency [16] | Potency [17] | Potency [5] | outcome [6] | Potency [7] | outcome [8] | outcome [9] | outcome [10] | Potency [11] | Potency [12] | outcome [13] | Potency [14] | outcome [15]

O=C(O)c1nc(Cl)c(Cl)c(Cl)c1Cl
inactive: Potency [2] | Potency [3] | Potency [4] | Potency [16] | Potency [20] | Potency [17] | Potency [5] | outcome [6] | Potency [7] | outcome [8] | outcome [9] | outcome [10] | Potency [11] | Potency [12] | outcome [13] | outcome [15] | Potency [18]

CC(C)(C)OCC1CO1 (stereo not given)
inactive: Potency [2] | Potency [3] | Potency [4] | Potency [16] | Potency [20] | Potency [17] | Potency [5] | outcome [6] | Potency [7] | outcome [9] | outcome [10] | Potency [11] | Potency [12] | outcome [13] | Potency [14] | outcome [15]

CCc1c(C(=O)NN2CCCCC2)nn(-c2ccc(Cl)cc2Cl)c1-c1ccc(Br)cc1
inactive: Potency [2] | Potency [4] | Potency [16] | Potency [17] | Potency [5] | outcome [6] | Potency [7] | outcome [8] | outcome [9] | outcome [10] | Potency [11] | Potency [12] | outcome [13] | outcome [15]
active: Potency [3] 13.7 µM | Potency [20] 24.3 µM

CCCCCCc1ccc(-c2ccc(C#N)cc2)cc1
inactive: Potency [2] | Potency [3] | Potency [4] | Potency [16] | Potency [17] | Potency [5] | outcome [6] | Potency [7] | outcome [9] | outcome [10] | Potency [11] | Potency [12] | outcome [13] | Potency [14] | outcome [15] | Potency [18]
active: Potency [20] 26.8 µM

O=C(O)C(S)C(S)C(=O)O (stereo not given)
inactive: Potency [2] | Potency [3] | Potency [4] | Potency [16] | Potency [20] | Potency [17] | Potency [5] | outcome [6] | Potency [7] | outcome [8] | outcome [9] | outcome [10] | Potency [11] | Potency [12] | outcome [13] | Potency [14] | outcome [15]

C=C(C)C(=O)OCC
inactive: Potency [2] | Potency [3] | Potency [4] | Potency [16] | Potency [20] | Potency [17] | Potency [5] | outcome [8] | outcome [9] | outcome [10] | Potency [11] | Potency [12] | outcome [13] | Potency [14] | outcome [15] | Potency [18] | Potency [19]

CCCCO
inactive: Potency [1] | Potency [3] | Potency [4] | Potency [16] | Potency [20] | Potency [17] | Potency [5] | outcome [6] | outcome [8] | outcome [9] | outcome [10] | Potency [11] | Potency [12] | outcome [13] | outcome [15]

CC(=O)c1cccc([N+](=O)[O-])c1
inactive: Potency [1] | Potency [3] | Potency [16] | Potency [20] | Potency [17] | Potency [5] | outcome [6] | Potency [7] | outcome [8] | outcome [9] | outcome [10] | Potency [11] | Potency [12] | outcome [13] | Potency [14] | outcome [15] | Potency [18] | Potency [19]
